Pf apPOL inh = Pf-apPOL DNA polymerase inhibition; 210,000 tested, 0.25% active; inhibition, % at 10 µM; Recombinant Pf-apPOL, molecular beacon fluorescence, 1.5 h
mHTT CaM bind = disrupts binding of mutant huntingtin to calmodulin | P42858 | AlphaScreen His-mHTT/GST-CaM binding, luminescence | inhibition, % at 15 µM | 190,000 tested, 3.6% active | AID 1671202
Of the large screens only hits and unclear results are named; the others gave an inactive call; ! = not confirmed by another sample. Rows were chosen to be rich in hits. Some 3.6% of all compounds tested hit in one or more screens of this group. Rule as the data show it: active = inhibition above about 50%; inactive = the rest.

O=C(C=Cc1cccc2nccnc12)c1ccc2c(c1)OCO2	none
CC(C)C(=O)NC(c1ccco1)c1ccc2cccnc2c1O (stereo not given)	mHTT CaM bind 99.7
Cc1cccc(CC(=O)N2CCc3c(nc(-c4ccc(F)cc4)[nH]c3=O)C2)c1	none
O=C(Nc1cccc(Cl)c1)c1cc(S(=O)(=O)N2CCOCC2)ccc1F	none
CCn1cc2c3c(cccc31)CN(C(=O)Nc1cccc(F)c1C)CC2	none
C[C@@H](c1ccccc1)N1C[C@H](COCc2ccccc2)Oc2cc(N3CCC[C@H]3C(N)=O)ccc2S1(=O)=O	none
Cc1ccc(CNC(=O)CN(C)S(=O)(=O)c2ccc3[nH]c4c(c3c2)CCCC4)cc1	none
Cc1ccc(C2C(C#N)=C(N)Oc3n[nH]c(-c4ccccc4)c32)s1 (stereo not given)	none
O=c1c2ccccc2nc2c3ccccc3c(NCc3ccccn3)nn12	mHTT CaM bind 81
COc1cccc(C2CC(c3ccccc3Cl)n3nc(N)nc3N2)c1 (stereo not given)	none
CCCC1(C)N=C(c2ccc3c(c2)OCO3)CC(c2ccccc2O)N1 (stereo not given)	mHTT CaM bind 84.0
CC(=O)Nc1ccc(NC(C)=O)c(NC2OC(CO)C(O)C2O)c1 (stereo not given)	none
COc1ccc(NC(=O)C2CC(=O)NC(Nc3nc(C)c4ccccc4n3)=N2)cc1 (stereo not given)	none
CC(=O)C1=C(O)C(=O)N(c2ccccn2)C1c1ccc([N+](=O)[O-])cc1 (stereo not given)	none
Cc1noc(-c2cccs2)c1C(=O)N1CCC(Cc2ccccc2)CC1	mHTT CaM bind 71
Cc1cc(C)c(S(=O)(=O)N2CCCC(C)(C(=O)NCc3ccc(F)cc3)C2)cc1C (stereo not given)	mHTT CaM bind 61
COc1ccc(S(=O)(=O)N=C2NC(=O)/C(=C/c3cccnc3)S2)cc1	none
Cc1ccccc1C(=O)N1CCc2c(c(C(=O)NCc3ccc(Cl)cc3)nn2C)C1	none
COc1cccc(CNC(=O)c2cn3ccccc3n2)c1	none
N#CC1=C(N)SC(N)=C(C#N)C1c1cccs1	mHTT CaM bind 63!
CC1CCCN(C(=O)C2CCC(CNS(=O)(=O)c3ccc(Br)s3)CC2)C1 (stereo not given)	none
CC1CCCN(CC(O)COC2CC3CCC2(C)C3(C)C)C1 (stereo not given)	none
Cc1nc2onc(N)c2c(C)c1Cl	none (no result: Pf apPOL inh)
Cc1ccccc1-n1nc2c(c1NC(=O)/C=C/c1ccc3c(c1)OCO3)CSC2	none
O=C(Nc1cccc(Cl)c1)N1CC(C(=O)N2CCCCC2)C2(CCOCC2)C1 (stereo not given)	none
Cc1ccccc1N1C(=O)c2ccccc2NC1(C)CCc1ccc2c(c1)OCO2 (stereo not given)	none
CC(C)C(=O)NC(c1ccco1)c1cc(Cl)c2cccnc2c1O (stereo not given)	none
Cc1cc(NC(=O)CSc2nnc(C)s2)no1	none (no result: Pf apPOL inh)
Cc1ccc([N+](=O)[O-])cc1NC(=O)c1cnccn1	none
Nc1ccc(C(=O)Nc2ccc(-c3nc4ccc(NC(=O)c5ccc(N)cc5)cc4[nH]3)cc2)cc1	mHTT CaM bind 52
CC12C=CC(O1)C1C(=O)N(c3ccc(F)cc3)C(=O)C12 (stereo not given)	none
COc1ccc(-c2onc(C)c2C(=O)N2CCC(Cc3ccccc3)CC2)cc1	mHTT CaM bind 99
Cc1ccc(C2C3=C(Nc4ncnn42)c2ccccc2OC3c2cccc(F)c2)cc1 (stereo not given)	mHTT CaM bind 53
COc1ccc(C(=O)Nc2c3c(nn2-c2cccc(C)c2)CSC3)cc1OC	none
O=C(NCCCN1CCCC1=O)C1CCN(c2ncnc3c2nc2n3CCCCC2)CC1	none
O=C(O)c1ccc(-n2c(/C=C/c3ccc([N+](=O)[O-])cc3)nc3ccccc3c2=O)cc1	none
COc1ccc(C(=O)NC(c2ccccc2)c2ccccc2)cc1OC	none
O=C1C(=CC=Cc2ccco2)Oc2cc(O)ccc21	Pf apPOL inh 51, mHTT CaM bind 58!
O=S(=O)(c1ccc(-c2csc(=Nc3ccccc3)n2CCCO)cc1)N1CCCCC1	mHTT CaM bind 51
COc1ccccc1-c1coc2cc(OC(C)=O)cc(OC(C)=O)c2c1=O	none
NS(=O)(=O)c1ccc(C23CC4CC(CC(C4)C2)C3)cc1	none
Cc1ccc(CC(=O)Nc2ccccc2S(C)(=O)=O)cc1	none
Cn1nc(-c2nc(Cc3ccccc3)no2)c2c1CCN(C(=O)CC1CCCCC1)C2	none
Cc1cc(OC(=O)C=Cc2ccc3c(c2)OCO3)c([N+](=O)[O-])c(=O)[nH]1	mHTT CaM bind 76.9
Cc1ccc(NC(=O)CC(C)(C)C)cc1	none
COc1ccc(C(=O)N2CCc3cn(C)c4cccc(c34)C2)cc1F	none
CCNS(=O)(=O)c1cccnc1Nc1cccc(Cl)c1	none
CCC1=NN(C(=O)c2ccc(Br)cc2)C(O)(c2ccccc2)C1 (stereo not given)	none
CCOc1ccc(CNS(=O)(=O)c2ccc3[nH]c(=O)sc3c2)cc1OC	none
O=C(c1cc(C2CC2)[nH]n1)N1CCc2nc3cc(-c4ccccc4Cl)[nH]n3c(=O)c2C1	mHTT CaM bind 59
COc1ccc(CNC(=O)C2CC(=O)N(c3ccc4oc(C)nc4c3)C2)cc1OC (stereo not given)	none
COc1ccc(C(=O)/C=C2/NC(=O)CS2)cc1	Pf apPOL inh 77
O=S(=O)(NCCc1ccccc1)c1ccc2[nH]c3c(c2c1)CCCC3	mHTT CaM bind 94.9
O=C(CN1C(=O)/C(=C/c2cccc(Cl)c2)Sc2ccccc21)NCCN1CCCCCC1	mHTT CaM bind 54.0
O=C(Cc1cccc(F)c1)N1CCC2(CC1)Nc1ccccc1-n1cccc12	mHTT CaM bind 59

Bioassay records (PubChem)
